# Activity calls are given as the source filed them.
# Assays:
# Albumin (Bos taurus) = Albumin (Bos taurus) (UniProt P02769); experiment: compounds binding labelled BSA control protein – biochemical, small-molecule microarray, Alexa647 label, 635/667 nm fluorescence, artefact control for SMM control protein annotation, profiling panel (AID 1118); settings: BSA-A647 binding, fluorescence 635 nm, higher = more signal;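 further: score merges 667 nm emission intensity and signal-to-noise per printed compound spot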
# Sequence of Albumin (Bos taurus) (P02769 whole entry, looked up): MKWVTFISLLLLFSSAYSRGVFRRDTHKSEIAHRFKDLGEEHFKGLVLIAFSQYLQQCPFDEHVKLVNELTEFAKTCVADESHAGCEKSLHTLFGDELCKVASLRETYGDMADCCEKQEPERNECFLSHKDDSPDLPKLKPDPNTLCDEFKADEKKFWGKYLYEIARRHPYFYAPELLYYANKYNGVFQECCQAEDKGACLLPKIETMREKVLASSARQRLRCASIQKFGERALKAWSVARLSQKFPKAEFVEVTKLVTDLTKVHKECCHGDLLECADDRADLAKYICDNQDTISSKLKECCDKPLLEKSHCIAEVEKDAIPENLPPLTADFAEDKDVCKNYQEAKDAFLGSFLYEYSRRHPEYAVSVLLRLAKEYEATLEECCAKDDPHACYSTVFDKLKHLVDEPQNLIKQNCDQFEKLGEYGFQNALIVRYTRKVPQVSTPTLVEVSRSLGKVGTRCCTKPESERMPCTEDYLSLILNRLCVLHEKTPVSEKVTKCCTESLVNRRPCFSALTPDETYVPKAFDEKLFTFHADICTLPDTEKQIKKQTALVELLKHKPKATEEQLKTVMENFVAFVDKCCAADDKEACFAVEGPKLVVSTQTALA
# [1] = probe aXIP binding to arrayed compounds – biochemical, NeuroSMM set, 635/667 nm fluorescence, primary screen (AID 1119); settings: small-molecule microarray, higher = more signal, called active from +8 up or from −8 down;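 further: probe is the protein aXip251-270 applied at 1 µg/mL to compound-printed slides; binding of probe to printed compounds measured as 667 nm fluorescence plus signal to noise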
# [2] = probe aNOTCH3 binding on compound microarray – biochemical, small-molecule microarray, 635/667 nm fluorescence, primary screen (AID 1120); settings: higher = more signal;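 further: probe is a biotin-tagged antibody raised against NOTCH3 rather than NOTCH3 protein; score merges spot fluorescence near 667 nm with spot signal to noise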
# [3] = probe aNOTCH2 binding on compound microarray – biochemical, small-molecule microarray, 635/667 nm fluorescence, primary screen (AID 1121); settings: higher = more signal;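 further: score merges feature fluorescence read at 667 nm with its signal to noise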
# [4] = target: Carbonic anhydrase 2 (Homo sapiens) (UniProt P00918); experiment: compounds binding carbonic anhydrase 2 – biochemical, small-molecule microarray, Alexa647-labelled CAII, profiling panel (AID 1122); settings: CAII-A647 binding fluorescence, higher = more signal
# [5] = COS7 lysate on small-molecule microarray, probe aHis, 635 nm (AID 1123); settings: COS7 cell lysate, fluorescence, higher = more signal;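 further: z-score combines 667nm fluorescence intensity with signal-to-noise per printed compound spot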
# [6] = probe aLAP1 signal on lysate-treated microarray – cell lysate, small-molecule microarray, COS7 lysate, primary screen (AID 1124); settings: probe aLAP1, fluorescence, higher = more signal;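 further: lysate comes from COS7 cells expressing LAP1 and is applied at 0.3 µg/mL; score merges spot fluorescence near 667 nm with signal-to-noise over triplicate slides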
# Sam68 (KHDRBS1) = experiment: compounds binding KHDRBS1 protein – biochemical, small-molecule microarray, 635 nm fluorescence, primary screen (AID 1125); settings: higher = more signal;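 further: score merges 667 nm channel intensity with signal to noise over triplicate slides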
# [7] = system: Chordin-like protein 2 (CHRDL2); experiment: compounds binding chordin-like 2 – biochemical, small-molecule microarray, 635 nm fluorescence, primary screen (AID 1126); settings: fluorescence 635 nm, higher = more signal;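 further: printed compound slides probed with Chrdl2 protein at 4 µg/mL for 1 h at 4 C; score merges 667 nm emission intensity with signal to noise over three replicate slides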
# [8] = target: Concanavalin-A (Canavalia ensiformis) (UniProt P02866); experiment: compounds binding concanavalin A lectin – biochemical, small-molecule microarray, Alexa647 label, 635 nm, artefact control for SMM control protein annotation, primary screen (AID 1127); settings: ConA-A647 binding fluorescence, higher = more signal;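 further: z combines 667 nm emission intensity with signal-to-noise across three replicate slides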
# Sequence of Concanavalin-A (Canavalia ensiformis) (P02866 whole entry, looked up): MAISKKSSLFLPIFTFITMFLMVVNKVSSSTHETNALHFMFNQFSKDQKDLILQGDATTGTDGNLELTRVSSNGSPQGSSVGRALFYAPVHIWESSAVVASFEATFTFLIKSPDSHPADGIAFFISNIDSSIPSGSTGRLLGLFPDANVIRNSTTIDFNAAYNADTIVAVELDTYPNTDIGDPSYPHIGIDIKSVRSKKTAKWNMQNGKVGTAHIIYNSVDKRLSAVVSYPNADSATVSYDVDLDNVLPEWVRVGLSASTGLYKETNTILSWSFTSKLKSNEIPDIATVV
# [9] = compounds binding Alexa647 anti-His antibody – biochemical, small-molecule microarray, 635 nm fluorescence, artefact control for SMM control protein annotation, primary screen (AID 1128); settings: higher = more signal;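 further: score merges feature fluorescence with signal-to-noise for each printed compound spot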
# [10] = system: Human papillomavirus type 1a E7 protein (residues 1-88); experiment: HPV1a E7 small-molecule binders, primary screen, biochemical, small-molecule microarray, residues 1-88, 635 nm (AID 1129); settings: small-molecule microarray binding, fluorescence 635 nm; higher = more signal
# [11] = target: Focal adhesion kinase 1 (Homo sapiens) (UniProt Q05397); experiment: PTK2 protein binding on printed compound slides – biochemical, small-molecule microarray, 635/667 nm fluorescence, BSA, DTT, primary screen (AID 1130); settings: 635 nm fluorescence, higher = more signal;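 further: composite of spot emission at 667 nm and signal to noise over triplicate slides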
# Sequence of Focal adhesion kinase 1 (Homo sapiens) (Q05397 whole entry, looked up): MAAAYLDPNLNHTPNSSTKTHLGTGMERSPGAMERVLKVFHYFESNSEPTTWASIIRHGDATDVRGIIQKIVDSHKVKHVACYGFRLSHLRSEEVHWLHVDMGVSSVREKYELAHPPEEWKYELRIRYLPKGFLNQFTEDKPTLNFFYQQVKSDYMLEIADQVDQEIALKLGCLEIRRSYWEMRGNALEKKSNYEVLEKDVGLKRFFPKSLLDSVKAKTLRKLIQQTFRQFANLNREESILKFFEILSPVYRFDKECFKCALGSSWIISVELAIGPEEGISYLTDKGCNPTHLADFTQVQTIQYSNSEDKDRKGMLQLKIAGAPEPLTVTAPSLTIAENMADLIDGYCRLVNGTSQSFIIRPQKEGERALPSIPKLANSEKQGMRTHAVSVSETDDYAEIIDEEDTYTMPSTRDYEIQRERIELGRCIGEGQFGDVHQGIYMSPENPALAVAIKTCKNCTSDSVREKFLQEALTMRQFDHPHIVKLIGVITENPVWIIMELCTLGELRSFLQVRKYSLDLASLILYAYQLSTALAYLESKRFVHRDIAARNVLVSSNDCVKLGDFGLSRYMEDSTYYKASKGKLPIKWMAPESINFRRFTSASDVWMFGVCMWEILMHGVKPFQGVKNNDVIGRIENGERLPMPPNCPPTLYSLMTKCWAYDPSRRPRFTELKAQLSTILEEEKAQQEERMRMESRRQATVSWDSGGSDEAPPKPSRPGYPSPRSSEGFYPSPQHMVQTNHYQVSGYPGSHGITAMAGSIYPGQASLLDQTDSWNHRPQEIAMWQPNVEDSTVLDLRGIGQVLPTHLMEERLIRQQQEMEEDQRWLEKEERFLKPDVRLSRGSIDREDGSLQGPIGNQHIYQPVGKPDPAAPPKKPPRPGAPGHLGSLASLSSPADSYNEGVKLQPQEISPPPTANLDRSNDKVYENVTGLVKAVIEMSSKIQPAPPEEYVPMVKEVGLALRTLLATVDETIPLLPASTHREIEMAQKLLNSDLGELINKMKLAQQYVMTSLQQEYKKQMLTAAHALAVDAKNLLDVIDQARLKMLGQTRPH
# [12] = system: Fibrinogen (Alexa647-labelled); experiment: Alexa647-fibrinogen binding to printed small molecules – biochemical, small-molecule microarray, 635/667 nm fluorescence, artefact control for SMM control-protein annotation, profiling panel (AID 1131); settings: fibrinogen-A647 binding fluorescence, higher = more signal;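 further: z-score merges 667 nm fluorescence with per-spot signal-to-noise over triplicate slides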
# [13] = target: Follistatin (Homo sapiens) (UniProt P19883); experiment: FST protein binding to printed compounds – biochemical, small-molecule microarray, 635/667 nm fluorescence, primary screen (AID 1132); settings: 635 nm fluorescence, higher = more signal
# Sequence of Follistatin (Homo sapiens) (P19883 whole entry, looked up): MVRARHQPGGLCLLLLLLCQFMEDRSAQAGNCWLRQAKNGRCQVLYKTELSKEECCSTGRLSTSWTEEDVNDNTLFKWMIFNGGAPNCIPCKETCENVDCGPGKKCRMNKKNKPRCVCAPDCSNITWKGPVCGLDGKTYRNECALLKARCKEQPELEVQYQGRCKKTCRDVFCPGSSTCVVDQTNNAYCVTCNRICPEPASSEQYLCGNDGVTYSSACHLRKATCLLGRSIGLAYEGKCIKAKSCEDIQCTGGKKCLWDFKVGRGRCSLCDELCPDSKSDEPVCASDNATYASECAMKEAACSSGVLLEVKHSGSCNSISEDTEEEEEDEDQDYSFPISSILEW
# [14] = target: Fibroblast growth factor 2 (Homo sapiens) (UniProt P09038); experiment: basic fibroblast growth factor binding to printed compounds – biochemical, small-molecule microarray, 635/667 nm fluorescence, primary screen (AID 1133); settings: FGF2, fluorescence 635/667, higher = more signal
# Sequence of Fibroblast growth factor 2 (Homo sapiens) (P09038 whole entry, looked up): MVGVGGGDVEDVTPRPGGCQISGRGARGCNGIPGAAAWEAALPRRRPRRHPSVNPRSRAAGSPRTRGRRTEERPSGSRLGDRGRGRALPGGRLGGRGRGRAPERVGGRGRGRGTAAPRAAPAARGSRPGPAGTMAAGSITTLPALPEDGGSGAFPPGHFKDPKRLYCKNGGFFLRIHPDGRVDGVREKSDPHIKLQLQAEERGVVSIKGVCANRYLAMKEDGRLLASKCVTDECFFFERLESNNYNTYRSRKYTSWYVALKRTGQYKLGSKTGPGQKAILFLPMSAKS
# [15] = JC-1 mitochondrial potential readout, lung cancer cells – cell-based, A549, JC-1 fluorescence, basal, 24 h, 100 nL, profiling panel (AID 1138); settings: higher = more signal;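 further: A549 lung adenocarcinoma cells under basal conditions with no added stimulus; test concentration not given here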
# Lefty1 = Lefty1 protein binding to printed compounds – biochemical, small-molecule microarray, 635/667 nm fluorescence, primary screen (AID 1139); settings: fluorescence 635/667, higher = more signal
# [16] = system: wheat germ agglutinin (Triticum aestivum), Alexa647-labelled; experiment: Alexa647-WGA lectin binding to printed small molecules – biochemical, small-molecule microarray, 635/667 nm fluorescence, artefact control for SMM control-protein annotation, profiling panel (AID 1140); settings: WGA-A647 binding, 635 nm fluorescence, higher = more signal;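 further: score merges 667 nm feature emission with signal to noise over triplicate slides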
# [17] = target: Luciferin 4-monooxygenase (Photinus pyralis) (UniProt P08659); experiment: inhibition of purified Photinus pyralis luciferase – biochemical, luminescence, purified enzyme, 2006 set, primary screen (AID 1141); settings: purified firefly luciferase, SteadyGlo luminescence, 30 min; higher = more signal, called active from +8 up or from −8 down;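 further: cell-free assay with purified firefly luciferase at 100 ng per well in PBS; test concentration not given here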
# Sequence of Luciferin 4-monooxygenase (Photinus pyralis) (P08659 whole entry, looked up): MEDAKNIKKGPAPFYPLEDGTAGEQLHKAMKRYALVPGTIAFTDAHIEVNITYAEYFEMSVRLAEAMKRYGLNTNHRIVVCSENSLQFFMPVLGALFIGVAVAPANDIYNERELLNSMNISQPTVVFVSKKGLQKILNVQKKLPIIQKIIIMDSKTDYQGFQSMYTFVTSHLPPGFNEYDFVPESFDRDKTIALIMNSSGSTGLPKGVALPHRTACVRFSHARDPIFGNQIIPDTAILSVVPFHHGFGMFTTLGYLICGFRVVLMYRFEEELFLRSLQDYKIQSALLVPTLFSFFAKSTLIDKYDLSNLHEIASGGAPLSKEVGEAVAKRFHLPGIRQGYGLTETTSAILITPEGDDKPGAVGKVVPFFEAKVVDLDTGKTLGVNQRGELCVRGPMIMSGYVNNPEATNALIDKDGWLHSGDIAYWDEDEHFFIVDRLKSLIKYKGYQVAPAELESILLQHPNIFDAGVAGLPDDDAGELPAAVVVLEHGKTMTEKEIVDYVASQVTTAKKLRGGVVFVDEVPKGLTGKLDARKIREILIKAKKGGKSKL
Compound,composite z-score (Albumin (Bos taurus)),composite Z-score [1],composite z-score [2],composite z-score [3],composite z-score [4],composite z-score [5],composite z-score [6],composite z-score (Sam68 (KHDRBS1)),composite z-score [7],composite z-score [8],composite z-score [9],composite z-score [10],composite z-score [11],composite z-score [12],composite z-score [13],composite z-score [14],z-score [15],composite z-score (Lefty1),composite z-score [16],z-score [17]
C=CCN1C(=O)[C@@]2(O[C@@H](CCO)[C@H]([Si](C)(C)c3ccc(OC)cc3)[C@H]2C)c2cc(N3CCCCC3=O)ccc21,0.446,0.734 (inactive),0.239,-0.108,0.429,1.17,0.0635,0.702,0.285,0.901,2.63,1.16,-0.19,0.745,1.36,0.821,0.225,1.23,0.302,-0.0999 (inactive)
O=C1N(Cc2ccccc2)c2ccccc2C[C@@]12N=C(c1ccc(OCCCO)cc1)O[C@H]2c1ccccc1,0.542,-0.329 (inactive),-0.0328,-0.0664,0.183,2.47,-0.0401,1.29,0.0949,1.06,1.81,1.13,0.791,0.209,1.33,1.39,-0.518,0.309,0.294,-2 (inactive)
COCCCNC(=O)[C@@]1(c2ccc([N+](=O)[O-])cc2)CC(=O)N(C2CCCCC2)[C@@H]1c1ccc(CO)cc1I,-0.102,2.09 (inactive),-0.095,0.0409,0.427,2.23,0.426,1.03,0.151,1.14,3.3,1.2,0.964,0.014,1.45,1.44,2.77,0.418,0.524,-0.883 (inactive)
O=C(CS)NCCCCCCNC(=O)[C@H]1C[C@H]2C(=O)NCC(=O)N2[C@H]1c1cccc(OCCO)c1,-0.509,0.54 (inactive),0.191,-0.0995,0.458,1.37,0.122,0.221,0.283,0.966,1.64,0.245,0.128,0.65,1.35,1.56,-0.698,0.47,-0.152,0.057 (inactive)
COc1ccc([Si](C)(C)[C@H]2[C@H](CC(=O)N(CCO)Cc3ccccc3)O[C@@]3(C(=O)N(Cc4ccc(N5C(=O)c6cccc7cccc5c67)cc4)c4ccccc43)[C@@H]2C)cc1,0.0079,0.0959 (inactive),0.376,-0.0928,0.593,1.52,0.801,0.747,0.71,1.16,0.53,0.714,0.0253,0.624,1.17,1.06,-0.701,1.2,0.59,-0.354 (inactive)
COC(=O)[C@@]1(Cc2ccc(F)cc2)[C@H]2c3cc(C(=O)N4CCCC4)n(CCc4c[nH]c5cc(F)ccc45)c3C[C@H]2CN1C(=O)c1ccccc1,0.978,0.905 (inactive),1.05,0.488,0.767,2.76,0.202,1.33,0.212,1.03,1.43,1.26,1.16,0.999,1.13,0.296,0.592,0.293,0.832,2.41 (inactive)
O=C1O[C@H](c2ccccc2)[C@H](c2ccccc2)N2[C@H]1[C@@H](C(=O)N1CCN(c3ncccn3)CC1)[C@]1(C(=O)Nc3ccc(C#CC4(O)CCCCCC4)cc31)[C@H]2c1ccc(O)cc1,0.605,-0.019 (inactive),0.0556,-0.162,0.673,1.28,0.329,1.31,-0.0362,0.946,1.75,1.2,0.62,0.902,0.951,0.89,1.36,0.58,1.06,-1.63 (inactive)
COc1cc2c(cc1OC)CN(C(=O)[C@@H]1[C@H]3C(=O)O[C@H](c4ccccc4)[C@H](c4ccccc4)N3[C@H](c3ccc(O)cc3)[C@@]13C(=O)Nc1ccc(C#CC4=CCCCC4)cc13)CC2,0.833,-0.0662 (inactive),0.0522,-0.0142,0.5,1.49,0.453,1.3,0.153,1.1,1.76,1.19,0.453,0.863,1.08,0.493,-0.637,1.46,1.06,-1.33 (inactive)
COc1ccc(C(O)C2C=CC3C(=O)N(c4ccccc4)C(=O)C3N2Nc2ccccc2F)c2ccccc12 (stereo not given),0.968,0.882 (inactive),0.785,0.579,0.762,2.23,1.34,1.3,-0.316,1.21,1.95,1.23,1.03,0.995,1.33,0.716,-0.646,-0.111,1.29,-1.77 (inactive)
CC(C)C[C@H]1NC(=O)CNC(=O)[C@@]23C(=O)N[C@@H](Cc4ccccc4)C2[C@H](C)[C@@]2(C)O[C@H]2C3/C=C/C/C=C\CNC1=O (stereo not given in full),0.591,-0.0443 (inactive),-0.0984,-0.133,0.392,0.677,0.248,0.258,0.599,0.0947,0.0845,0.0956,-0.419,-0.304,0.67,0.0369,-0.0605,0.438,0.813,0.151 (inactive)
C=CC[C@]1(C(=O)NCC(O)CO)N=C(c2ccc(OCCCO)cc2)O[C@H]1c1ccccc1CN=[N+]=[N-] (stereo not given in full),0.0838,0.58 (inactive),-0.0362,-0.0357,0.522,3.12,0.988,0.605,-1.33,0.148,2.81,1.22,-0.209,-0.204,0.875,0.785,0.895,-0.0497,0.502,-0.154 (inactive)
CC[C@@H](O[Si](C#C[Si](C(C)C)(C(C)C)C(C)C)(C(C)C)C(C)C)c1cn([C@H](CO)Cc2ccccc2)nn1,0.239,0.133 (inactive),-0.0077,-0.0995,0.409,0.398,0.0485,1.09,0.414,0.346,0.0554,0.339,0.324,0.412,0.448,0.729,-0.208,1.21,0.884,0.635 (inactive)
C=C(COC)C(=O)CC[C@H](OC(C)=O)c1ccc(CO)o1,0.485,4.03 (inactive),-0.0328,-0.14,0.472,-0.273,-0.218,-0.893,0.268,0.753,1.59,-0.805,-0.451,0.0974,1.37,1.45,-0.403,0.744,0.841,0.288 (inactive)
C=CC[C@@]1(C(=O)NCCCOC)N=C(c2ccc(OCCCO)cc2)O[C@@H]1c1ccccc1CN=[N+]=[N-],0.829,0.202 (inactive),0.518,-0.108,0.596,2.61,0.159,1.29,0.0984,1.08,2.86,1.21,0.117,1.01,1.15,0.312,1.7,0.309,0.719,0.645 (inactive)
COC(=O)[C@@]1(Cc2ccc(F)cc2)[C@H]2c3cc(C(=O)N(C)C)n(Cc4ccsc4Br)c3C[C@H]2CN1C(=O)c1ccccc1,0.745,-0.857 (inactive),1.88,1.08,0.938,2.95,1.65,0.0161,-0.0576,1.13,0.77,1.12,1.96,1.04,-0.161,0.021,-0.51,-0.675,1.04,1.18 (inactive)
COC(=O)[C@@]1(Cc2ccc(F)cc2)[C@H]2c3cc(C(=O)N4CCCC4)n(Cc4ccc(C(F)(F)F)nc4)c3C[C@H]2CN1C(=O)c1ccccc1,1.05,0.136 (inactive),0.522,-0.0013,0.579,3.01,0.4,1.23,-1.41,0.962,1.2,1.19,1.16,1.01,1.38,-0.71,1.3,-0.13,1.06,3.14 (inactive)
CC(C)(C)OC(=O)CC[C@@]1(C(N)=O)N=C(c2ccc(OCCCO)cc2)O[C@@H]1c1ccccc1CN=[N+]=[N-],0.818,-0.0657 (inactive),0.651,0.27,0.876,3.13,1.12,0.914,0.312,0.933,3.46,1.13,0.177,0.524,1.34,1.34,-0.332,-0.721,0.68,-1.79 (inactive)
CC(C)c1ccc(NN2C(C(O)c3ccccc3)C=CC3C(=O)N(c4ccccc4)C(=O)C32)cc1 (stereo not given),0.834,-0.175 (inactive),0.216,-0.0194,0.574,1.79,-0.191,1.32,-0.747,1.12,0.593,1.19,0.684,1.02,0.075,-0.522,0.266,-0.56,1.13,-2.04 (inactive)
CC(C)c1ccc(NN2C(C(O)C3CCCCC3)C=CC3C(=O)N(c4ccccc4)C(=O)C32)cc1 (stereo not given),0.98,0.637 (inactive),0.286,0.0836,0.632,1.78,0.948,1.31,-0.261,1.14,1.04,1.21,0.401,0.987,0.946,0.66,0.257,1.29,1.27,-1.36 (inactive)
CC(C)(C)OC(=O)CC[C@@]1(C(=O)N2CCOCC2)N=C(c2ccc(OCCCO)cc2)O[C@@H]1c1ccccc1CN=[N+]=[N-],0.966,1.31 (inactive),0.144,0.23,0.829,3.77,0.86,1.29,-0.406,1.09,3.27,1.26,0.855,0.949,1.4,1.76,0.193,-0.271,0.898,-1.2 (inactive)

# From PubChem BioAssay
